Results reported in the supplement of paper PMC11732987, “Enantioselective OTUD7B fragment discovery through chemoproteomics screening and high-throughput optimisation” (Communications Chemistry, 2025).

Assays:
Assay in all cases: log2 ratio of Biotin-Ahx-Ub-VS probe labelling (fragment/DMSO); higher = less target engagement (more negative = stronger competition), active = hit call of the paper (q ≤ 0.05, log2 ratio ≤ -1)
Conditions in all cases: compound concentration: 200 uM; treatment time: 3 h
[1] = molecular target: USP9X (UniProt Q93008)
Method in brief: (§1)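 Labelled DUBs from HEK293T lysate were NeutrAvidin-enriched, digested with LysC and trypsin, and run by diaPASEF LC-MS/MS. Before that, each 495 µg sample in Tris/CHAPS/IGEPAL buffer with protease inhibitors was treated in triplicate with fragment at 200 µM or vehicle for 3 h, then with Biotin-Ahx-Ub-VS at 0.5 µM final for 1 h. Values are average log2 ratios of fragment over vehicle by unpaired t-test, based on global-median-normalised Spectronaut label-free quantities from proteins with ≥2 unique peptides.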

[2] = molecular target: UniProt O00487
Method in brief: as §1

[3] = molecular target: UniProt O00507
Method in brief: as §1

[4] = molecular target: UniProt P51784
Method in brief: as §1

[5] = molecular target: T1, UniProt Q5T2D3
T1 sequence (whole entry): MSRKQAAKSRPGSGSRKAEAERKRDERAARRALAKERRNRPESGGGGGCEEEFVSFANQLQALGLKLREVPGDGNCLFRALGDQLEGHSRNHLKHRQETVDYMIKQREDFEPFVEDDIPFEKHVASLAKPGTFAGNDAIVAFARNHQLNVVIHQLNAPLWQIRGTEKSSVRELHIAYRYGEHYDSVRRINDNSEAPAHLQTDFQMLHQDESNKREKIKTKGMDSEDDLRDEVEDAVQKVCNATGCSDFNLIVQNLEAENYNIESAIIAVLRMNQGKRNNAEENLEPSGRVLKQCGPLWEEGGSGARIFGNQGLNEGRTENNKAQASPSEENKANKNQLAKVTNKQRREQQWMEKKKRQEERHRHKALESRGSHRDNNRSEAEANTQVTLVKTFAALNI
Method in brief: as §1

[6] = molecular target: T2, UniProt Q8TE49
T2 sequence (whole entry): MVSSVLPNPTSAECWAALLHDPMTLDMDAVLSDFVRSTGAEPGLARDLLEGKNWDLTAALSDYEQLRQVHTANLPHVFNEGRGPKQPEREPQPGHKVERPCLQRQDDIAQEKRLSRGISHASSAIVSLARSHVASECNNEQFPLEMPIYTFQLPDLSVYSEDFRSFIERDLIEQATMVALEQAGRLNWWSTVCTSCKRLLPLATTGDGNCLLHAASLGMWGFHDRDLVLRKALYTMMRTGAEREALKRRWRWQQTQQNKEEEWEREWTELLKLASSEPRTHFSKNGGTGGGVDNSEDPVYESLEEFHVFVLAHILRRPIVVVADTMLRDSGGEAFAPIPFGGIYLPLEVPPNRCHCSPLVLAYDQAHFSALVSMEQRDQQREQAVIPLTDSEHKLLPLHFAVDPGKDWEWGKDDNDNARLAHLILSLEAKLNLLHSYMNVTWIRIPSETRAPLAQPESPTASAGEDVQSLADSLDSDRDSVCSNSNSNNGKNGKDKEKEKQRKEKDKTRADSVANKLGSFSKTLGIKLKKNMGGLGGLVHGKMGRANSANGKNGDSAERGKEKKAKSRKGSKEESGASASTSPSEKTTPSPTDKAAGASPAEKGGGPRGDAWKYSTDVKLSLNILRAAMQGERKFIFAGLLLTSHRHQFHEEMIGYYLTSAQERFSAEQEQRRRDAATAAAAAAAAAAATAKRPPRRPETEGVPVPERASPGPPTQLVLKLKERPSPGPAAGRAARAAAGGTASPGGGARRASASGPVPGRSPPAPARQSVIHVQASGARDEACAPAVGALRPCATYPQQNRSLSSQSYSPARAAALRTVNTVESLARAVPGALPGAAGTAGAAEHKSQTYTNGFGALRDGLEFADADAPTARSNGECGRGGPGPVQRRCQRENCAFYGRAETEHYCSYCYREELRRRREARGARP
Method in brief: as §1

[7] = molecular target: T3, UniProt Q9P2H5
T3 sequence (whole entry): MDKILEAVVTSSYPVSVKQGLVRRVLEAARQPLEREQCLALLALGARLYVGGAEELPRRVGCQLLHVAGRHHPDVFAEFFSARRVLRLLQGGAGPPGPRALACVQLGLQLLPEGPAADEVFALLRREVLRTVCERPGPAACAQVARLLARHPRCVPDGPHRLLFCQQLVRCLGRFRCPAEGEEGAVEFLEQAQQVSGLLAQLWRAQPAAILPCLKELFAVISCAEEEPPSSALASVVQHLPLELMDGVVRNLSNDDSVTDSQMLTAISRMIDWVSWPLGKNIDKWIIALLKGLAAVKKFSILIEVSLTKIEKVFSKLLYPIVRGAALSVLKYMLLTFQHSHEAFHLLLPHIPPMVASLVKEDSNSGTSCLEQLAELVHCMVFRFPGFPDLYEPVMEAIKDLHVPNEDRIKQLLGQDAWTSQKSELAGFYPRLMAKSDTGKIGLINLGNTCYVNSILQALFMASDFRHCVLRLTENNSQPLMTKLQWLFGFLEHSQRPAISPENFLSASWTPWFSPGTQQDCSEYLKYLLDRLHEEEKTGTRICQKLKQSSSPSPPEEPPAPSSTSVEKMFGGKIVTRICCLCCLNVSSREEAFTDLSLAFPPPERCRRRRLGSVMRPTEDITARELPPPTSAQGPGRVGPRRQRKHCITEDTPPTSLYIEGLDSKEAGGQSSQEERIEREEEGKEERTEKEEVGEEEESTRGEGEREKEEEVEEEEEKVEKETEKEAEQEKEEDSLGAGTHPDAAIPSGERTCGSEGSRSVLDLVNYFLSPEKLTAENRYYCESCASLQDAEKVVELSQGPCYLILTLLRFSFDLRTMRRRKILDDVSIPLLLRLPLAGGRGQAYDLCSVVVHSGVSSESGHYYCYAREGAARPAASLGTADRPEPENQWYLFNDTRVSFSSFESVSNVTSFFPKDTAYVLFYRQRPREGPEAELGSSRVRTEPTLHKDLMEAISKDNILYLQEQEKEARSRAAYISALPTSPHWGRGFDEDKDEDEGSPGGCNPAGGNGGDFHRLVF
Method in brief: as §1

[8] = molecular target: T4, UniProt Q9UGI0
T4 sequence (whole entry): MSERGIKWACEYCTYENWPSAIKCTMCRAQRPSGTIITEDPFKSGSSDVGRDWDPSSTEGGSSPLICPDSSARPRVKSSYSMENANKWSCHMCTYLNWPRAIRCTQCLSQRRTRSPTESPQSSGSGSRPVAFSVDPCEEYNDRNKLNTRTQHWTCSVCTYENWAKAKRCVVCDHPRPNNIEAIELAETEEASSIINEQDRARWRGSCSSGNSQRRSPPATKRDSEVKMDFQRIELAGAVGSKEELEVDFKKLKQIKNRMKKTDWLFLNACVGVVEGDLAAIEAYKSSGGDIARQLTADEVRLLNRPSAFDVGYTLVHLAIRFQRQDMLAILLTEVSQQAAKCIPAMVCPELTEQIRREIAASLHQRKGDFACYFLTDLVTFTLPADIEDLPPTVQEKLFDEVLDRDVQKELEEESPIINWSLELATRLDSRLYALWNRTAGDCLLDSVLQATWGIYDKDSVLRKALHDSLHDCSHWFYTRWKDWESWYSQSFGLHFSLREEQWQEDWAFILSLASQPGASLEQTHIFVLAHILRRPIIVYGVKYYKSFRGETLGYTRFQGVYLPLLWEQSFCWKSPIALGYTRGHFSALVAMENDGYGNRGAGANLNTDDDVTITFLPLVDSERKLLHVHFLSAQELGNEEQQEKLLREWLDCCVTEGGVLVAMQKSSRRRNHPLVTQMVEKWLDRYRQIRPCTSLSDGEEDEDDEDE
Method in brief: as §1

[9] = molecular target: T5, YOD1 (UniProt Q5VVQ6)
T5 sequence (whole entry): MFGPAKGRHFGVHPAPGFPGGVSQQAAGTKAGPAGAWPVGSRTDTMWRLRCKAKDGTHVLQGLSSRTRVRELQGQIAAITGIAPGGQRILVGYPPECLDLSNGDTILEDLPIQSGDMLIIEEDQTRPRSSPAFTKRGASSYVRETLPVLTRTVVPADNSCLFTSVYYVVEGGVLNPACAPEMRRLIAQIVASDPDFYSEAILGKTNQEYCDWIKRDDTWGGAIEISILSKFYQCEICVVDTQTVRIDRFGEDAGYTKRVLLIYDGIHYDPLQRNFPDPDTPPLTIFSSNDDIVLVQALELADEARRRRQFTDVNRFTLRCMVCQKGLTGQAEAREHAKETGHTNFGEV
Method in brief: as §1

Measured: log2 ratio of Biotin-Ahx-Ub-VS probe labelling

UniProt O00487, sequence (O00487 whole entry): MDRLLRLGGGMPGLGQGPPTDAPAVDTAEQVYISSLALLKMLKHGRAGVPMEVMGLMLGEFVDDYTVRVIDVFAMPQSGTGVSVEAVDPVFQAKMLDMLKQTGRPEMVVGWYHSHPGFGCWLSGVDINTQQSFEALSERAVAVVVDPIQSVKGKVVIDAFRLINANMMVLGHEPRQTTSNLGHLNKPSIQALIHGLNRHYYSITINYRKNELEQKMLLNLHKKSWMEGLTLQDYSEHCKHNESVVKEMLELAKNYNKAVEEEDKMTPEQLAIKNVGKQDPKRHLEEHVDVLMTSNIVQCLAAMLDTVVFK
UniProt P51784, sequence (P51784 whole entry): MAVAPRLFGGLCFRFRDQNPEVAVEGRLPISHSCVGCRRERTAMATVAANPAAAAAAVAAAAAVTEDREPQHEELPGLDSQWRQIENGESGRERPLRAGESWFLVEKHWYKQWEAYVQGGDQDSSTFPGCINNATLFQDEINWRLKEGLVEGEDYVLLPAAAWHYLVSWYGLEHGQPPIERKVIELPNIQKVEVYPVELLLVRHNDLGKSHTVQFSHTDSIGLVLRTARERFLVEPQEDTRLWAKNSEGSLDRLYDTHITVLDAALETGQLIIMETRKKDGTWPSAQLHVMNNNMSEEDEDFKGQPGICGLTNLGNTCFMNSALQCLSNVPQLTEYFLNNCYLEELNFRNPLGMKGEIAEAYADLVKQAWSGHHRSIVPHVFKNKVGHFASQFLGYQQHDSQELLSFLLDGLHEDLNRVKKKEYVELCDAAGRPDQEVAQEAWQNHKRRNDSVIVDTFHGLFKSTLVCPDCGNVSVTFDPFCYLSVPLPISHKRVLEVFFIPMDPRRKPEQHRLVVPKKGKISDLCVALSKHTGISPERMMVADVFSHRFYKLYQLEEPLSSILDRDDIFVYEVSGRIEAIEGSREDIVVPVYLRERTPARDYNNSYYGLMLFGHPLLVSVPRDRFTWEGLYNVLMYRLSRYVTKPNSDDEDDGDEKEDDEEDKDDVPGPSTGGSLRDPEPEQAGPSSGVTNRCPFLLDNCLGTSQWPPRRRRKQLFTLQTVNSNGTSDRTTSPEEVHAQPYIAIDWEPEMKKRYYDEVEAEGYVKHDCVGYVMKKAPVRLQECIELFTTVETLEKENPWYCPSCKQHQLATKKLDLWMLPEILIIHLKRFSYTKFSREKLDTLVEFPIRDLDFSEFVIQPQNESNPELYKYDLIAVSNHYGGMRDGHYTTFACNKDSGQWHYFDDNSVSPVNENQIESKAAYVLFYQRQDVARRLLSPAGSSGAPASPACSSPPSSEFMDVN
USP9X, sequence (Q93008 whole entry, the tested form may be a part): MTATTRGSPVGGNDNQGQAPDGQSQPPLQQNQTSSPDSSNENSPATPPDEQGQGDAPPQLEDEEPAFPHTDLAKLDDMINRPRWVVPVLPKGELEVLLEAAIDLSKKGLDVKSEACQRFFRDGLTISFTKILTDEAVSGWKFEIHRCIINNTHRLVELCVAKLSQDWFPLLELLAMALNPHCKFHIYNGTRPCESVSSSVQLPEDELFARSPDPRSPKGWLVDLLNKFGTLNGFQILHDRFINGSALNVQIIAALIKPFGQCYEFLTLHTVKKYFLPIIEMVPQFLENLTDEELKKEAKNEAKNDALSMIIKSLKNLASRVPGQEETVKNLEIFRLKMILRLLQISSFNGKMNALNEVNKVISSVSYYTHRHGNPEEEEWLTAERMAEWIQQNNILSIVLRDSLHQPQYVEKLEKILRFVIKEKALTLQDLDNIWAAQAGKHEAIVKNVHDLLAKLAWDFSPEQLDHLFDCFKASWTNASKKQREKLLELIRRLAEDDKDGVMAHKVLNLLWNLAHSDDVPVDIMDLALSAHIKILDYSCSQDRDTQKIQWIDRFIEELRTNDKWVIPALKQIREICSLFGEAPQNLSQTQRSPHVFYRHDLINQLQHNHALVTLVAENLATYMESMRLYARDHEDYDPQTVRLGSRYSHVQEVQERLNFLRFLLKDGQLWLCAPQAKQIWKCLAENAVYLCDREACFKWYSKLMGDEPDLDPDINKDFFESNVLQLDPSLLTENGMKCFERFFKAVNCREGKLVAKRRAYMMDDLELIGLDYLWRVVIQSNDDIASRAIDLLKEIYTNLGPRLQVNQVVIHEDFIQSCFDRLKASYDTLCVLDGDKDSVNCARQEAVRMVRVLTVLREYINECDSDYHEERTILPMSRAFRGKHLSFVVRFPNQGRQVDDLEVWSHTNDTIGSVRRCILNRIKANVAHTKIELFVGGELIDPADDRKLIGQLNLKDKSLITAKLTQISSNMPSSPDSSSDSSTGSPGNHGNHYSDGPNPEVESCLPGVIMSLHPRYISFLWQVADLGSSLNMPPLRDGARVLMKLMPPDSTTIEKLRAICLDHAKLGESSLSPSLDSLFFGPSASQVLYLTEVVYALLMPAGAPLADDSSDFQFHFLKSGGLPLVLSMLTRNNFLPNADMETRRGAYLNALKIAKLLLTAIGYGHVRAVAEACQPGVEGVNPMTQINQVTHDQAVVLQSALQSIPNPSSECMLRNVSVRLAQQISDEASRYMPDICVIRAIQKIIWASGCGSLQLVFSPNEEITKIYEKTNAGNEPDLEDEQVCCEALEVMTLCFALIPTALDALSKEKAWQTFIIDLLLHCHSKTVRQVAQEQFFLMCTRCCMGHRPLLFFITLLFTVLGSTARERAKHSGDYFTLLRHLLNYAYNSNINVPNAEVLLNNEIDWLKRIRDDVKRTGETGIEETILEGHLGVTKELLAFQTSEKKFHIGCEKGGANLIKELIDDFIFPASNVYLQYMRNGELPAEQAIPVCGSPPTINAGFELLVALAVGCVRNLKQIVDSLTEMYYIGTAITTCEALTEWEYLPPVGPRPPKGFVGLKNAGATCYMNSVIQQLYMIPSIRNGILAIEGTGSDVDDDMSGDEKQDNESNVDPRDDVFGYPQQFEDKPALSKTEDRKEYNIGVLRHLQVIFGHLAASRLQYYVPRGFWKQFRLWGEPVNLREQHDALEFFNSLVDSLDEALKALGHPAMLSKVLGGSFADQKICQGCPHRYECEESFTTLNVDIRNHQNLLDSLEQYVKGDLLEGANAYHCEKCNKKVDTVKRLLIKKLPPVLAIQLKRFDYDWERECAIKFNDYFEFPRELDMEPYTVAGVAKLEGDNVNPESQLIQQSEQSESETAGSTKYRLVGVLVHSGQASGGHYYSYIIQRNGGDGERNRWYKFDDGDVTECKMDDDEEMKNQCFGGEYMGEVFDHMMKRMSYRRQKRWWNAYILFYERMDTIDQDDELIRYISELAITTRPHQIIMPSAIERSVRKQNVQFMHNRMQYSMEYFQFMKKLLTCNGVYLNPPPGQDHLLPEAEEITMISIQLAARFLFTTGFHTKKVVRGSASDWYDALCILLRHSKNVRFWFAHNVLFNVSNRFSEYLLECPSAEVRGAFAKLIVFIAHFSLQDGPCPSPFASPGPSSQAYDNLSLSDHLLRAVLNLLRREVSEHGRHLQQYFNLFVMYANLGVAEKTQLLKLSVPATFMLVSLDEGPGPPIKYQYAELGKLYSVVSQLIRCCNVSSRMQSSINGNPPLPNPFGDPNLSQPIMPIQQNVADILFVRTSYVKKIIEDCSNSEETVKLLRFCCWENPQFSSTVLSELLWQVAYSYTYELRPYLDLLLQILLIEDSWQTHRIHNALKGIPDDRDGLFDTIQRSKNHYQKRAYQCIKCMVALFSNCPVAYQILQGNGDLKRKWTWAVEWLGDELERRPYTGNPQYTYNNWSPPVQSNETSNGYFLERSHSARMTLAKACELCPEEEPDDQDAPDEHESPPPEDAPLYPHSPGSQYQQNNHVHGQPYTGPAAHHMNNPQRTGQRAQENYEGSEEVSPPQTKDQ

O=C(CCl)N1CCCN(C(=O)c2ccc(Cl)cc2)CC1
inactive: [1] -0.318 | [2] 0.0259 | [3] -0.381 | [4] -0.139 | [5] -0.134 | [6] -0.265 | [7] -0.166 | [8] -0.84 | [9] -0.417
